# This is a sample that favours compounds with a hit; in the whole collection about 19% have one here.
# HepG2 tox = qHTS for Inhibitors of TGF-b: Cytotox Counterscreen | HepG2 CAGA-GFP viability, ATP luminescence, 18 h | actives 0.76% (n = 410,000) | Potency, µM (series often up to 46.1 µM), for the others: top-dose activity change, negative = cytotoxicity, most hits filed as cytotoxic; also: potency is read from the fitted curve at half-maximal effect
#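 HepG2 CAGA-GFP cells (1000/well, DMEM with 1% FBS) received compound, then TGF-beta at 500 pg/mL final, and were incubated 18 hours at 37 degrees C. Viability was read by CellTiter-Glo luminescence. Media-only wells were set as complete cell-killing and DMSO as no toxicity.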
# TDP1 cell noCPT = qHTS for Inhibitors of human tyrosyl-DNA phosphodiesterase 1 (TDP1): qHTS in cells in absence of CPT | AID 686978, 2013 | actives 15% (n = 420,000) | Potency, µM (highest dose often 46.2 µM), inactives show top-dose activity change, negative = growth inhibition, hits mostly inhibitors | DT40 Tdp1-/- hTDP1 cells, no CPT, ATP luminescence, 48 h; also: potency is read from the fitted curve at half-maximal effect; % is scaled to controls: 0 for no effect and ±100 for the full control effect; nearly all actives have a fitted effect of over 55% in size
#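 DT40 Tdp1-/-;hTDP1 cells, no CPT (DMSO vehicle only), 400 cells/well; compounds pin-transferred; ≥48 hr, 37 °C; CellTiter-Glo 30 min RT dark, luminescence read.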
# TGFb SMAD3 inh = qHTS for Inhibitors of TGF-b; HepG2 CAGA-GFP TGF-b/SMAD3 reporter, GFP fluorescence, 18 h; TGF-beta stimulated, 500 pg/mL final; Potency, µM (series often up to 46.1 µM), inactives show top-dose activity, negative = inhibition, usual class: inhibitors; actives 1.2% (n = 410,000); AID 588855, 2011; also: potency is read from the fitted curve at half-maximal effect; % is scaled to controls: 0 for no effect and ±100 for the full control effect; nearly all actives have a fitted effect of over 65% in size
#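 First, reporter cells (HEPG2 CAGA-GFP) rested 2 h at 37 degrees C. Next, compounds were pinned in and TGF-beta added to 500 pg/mL final. After 18 h, GFP was imaged per cell and summed per well.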
# TDP1 cell CPT = qHTS for Inhibitors of human tyrosyl-DNA phosphodiesterase 1 (TDP1): qHTS in cells in presence of CPT; chicken DT40 Tdp1-/-;hTDP1 cells + 20 nM CPT, ATP luminescence, 48 h; Potency, µM (titrated, usually from 46.2 µM), inactives show at the top dose activity change, negative = growth inhibition, most hits filed as inhibitors; actives 12% (n = 420,000); AID 686979, 2013; also: potency is read from the fitted curve at half-maximal effect; % is scaled to controls: 0 for no effect and ±100 for the full control effect; nearly all actives have a fitted effect of over 55% in size
#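 Chicken DT40 Tdp1-/- cells stably complemented with human TDP1 were seeded at 400 cells/well in medium containing 20 nM camptothecin, exposed to pin-transferred compounds, and grown at 37 °C for at least 48 hr. Viability was read as ATP luminescence.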
# IL-1B inflam inh = qHTS for Inhibitors of Inflammasome Signaling: IL-1-beta AlphaLISA Primary Screen; THP-1 LPS/ATP IL-1B secretion, AlphaLISA, 16 h; hits give low values; activity change, % at 57.5 µM; actives 4.7% (n = 360,000); AID 743279, 2014; in the data active = activity change below about -50%; inconclusive = mostly about -30% to -49%; also: % is scaled to controls: 0 for no effect and ±100 for the full control effect
#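 Secreted IL-1B measured by AlphaLISA bead assay after 16 h compound exposure of THP-1 cells; compounds (final up to 57.5 uM) added 1 h before LPS (250 ng/mL) and ATP (1.25 mM) stimulation; lower signal means less secretion.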
# TDP1 inh = qHTS Assay for Inhibitors of Tyrosyl-DNA Phosphodiesterase (TDP1) | Tyrosyl-DNA phosphodiesterase 1 (Homo sapiens), Q9NUW8 | actives 0.28% (n = 350,000) | recombinant TDP1, AlphaScreen DNA substrate cleavage | Potency, µM (doses to about 130 µM), without a hit: top-dose activity change, negative = inhibition, usual class: inhibitors | AID 485290, 2010; also: potency is read from the fitted curve at half-maximal effect; % is scaled to controls: 0 for no effect and ±100 for the full control effect; nearly all actives have a fitted effect of over 40% in size
# Target sequence (Q9NUW8 whole entry, looked up): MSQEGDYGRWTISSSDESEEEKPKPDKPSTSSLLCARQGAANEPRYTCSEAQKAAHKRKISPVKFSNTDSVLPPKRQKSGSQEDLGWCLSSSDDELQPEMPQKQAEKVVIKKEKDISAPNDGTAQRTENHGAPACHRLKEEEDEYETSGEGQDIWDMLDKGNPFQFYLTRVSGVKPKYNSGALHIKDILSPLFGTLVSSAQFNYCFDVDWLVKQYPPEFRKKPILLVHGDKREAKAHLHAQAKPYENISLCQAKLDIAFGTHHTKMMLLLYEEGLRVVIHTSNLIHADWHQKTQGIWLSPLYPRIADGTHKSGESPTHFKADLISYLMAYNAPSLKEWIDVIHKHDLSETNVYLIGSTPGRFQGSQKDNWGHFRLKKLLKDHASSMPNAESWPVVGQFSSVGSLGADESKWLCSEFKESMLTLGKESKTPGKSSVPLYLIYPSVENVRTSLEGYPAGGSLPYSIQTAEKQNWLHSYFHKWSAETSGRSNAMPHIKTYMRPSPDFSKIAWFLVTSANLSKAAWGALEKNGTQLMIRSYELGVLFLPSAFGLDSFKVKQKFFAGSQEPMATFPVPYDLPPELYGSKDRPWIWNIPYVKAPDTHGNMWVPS
#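 Compounds were preincubated with Tdp1 (1 nM final) for 15 min at room temperature before substrate (15 nM final) started a 5 min reaction; beads (10 ug/ml final) were then added for 10 min before AlphaScreen detection.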
# * marks the source's active call; other numbers are inactive results; i = inactive; ? = inconclusive; . = no result given; [ ] = remark or other dose. Unless noted, calls follow the shape of the dose curve; as a rule, active = well fitted curve in the direction sought with a large enough effect; inconclusive = small, poorly fitted or top-dose-only effect, or another doubt; inactive = no such curve, though single readings can be large; an effect the other way counts as inactive or inconclusive.
SMILES,HepG2 tox,TDP1 cell noCPT,TGFb SMAD3 inh,TDP1 cell CPT,IL-1B inflam inh,TDP1 inh
Oc1ccc(-c2onc(C(F)(F)F)c2-c2cscn2)c(O)c1,3%,21µM*,?,?,10,0%
O=S(=O)(NCCc1nnc2ccc(SCc3ccc(C(F)(F)F)cc3)nn12)c1ccccc1,-22%,?,?,15µM*,.,0%
Cc1ccc(CCNS(=O)(=O)c2cc3c(cc2Cl)NC(=O)CO3)cc1,-14%,-20%,-1%,-22%,30,.
Cc1cc2oc(C(=O)NCC(c3ccco3)N3CCCC3)c(C)c2cc1C (centres undefined),-40%,21µM*,?,?,-3,.
O=C(NCc1ccccc1)C1=C[C@@H](c2csc3ccccc23)C[C@@H](OCCCCO)O1,-15%,1.6µM*,?,1.6µM*,-12,6%
c1ccc(CSc2nnc(-c3ccco3)n2Cc2ccco2)cc1,3%,23µM*,-14%,?,4,10%
CCOc1ccc2nc(NC(=O)CS(=O)(=O)c3ccccc3)sc2c1,1%,?,5%,-9%,0,6%
Cc1ccc(CCNC(=O)c2cccc(Nc3nc4ccccc4nc3-n3nc(C)cc3C)c2)cc1,-10%,?,?,-25%,.,0%[12.3 µM]
CCNC(=O)C1CCN(c2nc3ccccc3nc2C(F)(F)F)CC1,5%,?,2%,?,.,3%
CC(C)N(Cc1ccccc1)C(=O)CN1C(=O)NC2(CCOc3ccccc32)C1=O (centres undefined),-17%,-4%,-23%,-24%,-17,2%
Cc1nn(Cc2ccccc2Cl)c2sc(C(=O)NC(C)(C)C)cc12,-43%,?,-6%,-1%,5,1%
Cc1nnc(NC(=O)c2ccc(S(=O)(=O)N(C)Cc3ccccc3)cc2)o1,-21%,23µM*,-11%,?,26,10%
COc1ccccc1OCCCn1c(C)c(C#N)c2ccccc21,-4%,26µM*,-7%,21µM*,-11,0%
Cc1cc(C(F)F)n2nc(C(=O)Nc3ccc(C(C)C)cc3)nc2n1,1%,-30%,-9%,-17%,.,-3%
CCOC(=O)COc1cccc2c(=O)n(CC(=O)NCc3ccccc3)ccc12,-4%,0.65µM*,-25%,1µM*,49,.
CCOC(=O)c1c(-c2ccc(C)o2)csc1NC(=O)CN1CCN(CC)CC1,-30%,29µM*,-12%,?,-18,-4%
O=C(Nc1ccccc1)N1CC2(CCN(C(=O)c3ccco3)CC2)C1,.,-4%,.,3%,.,.
Cc1ccccc1-n1ncc2c1CC(C)(C)CC2NC(=O)C1CCC1 (centres undefined),0%,-3%,8%,2%,52,2%
O=C(CCCn1c(=O)c2cccn2c2cccnc21)Nc1ccccc1Br,-13%,?,0%,-14%,.,3%
O=C(CSCc1nc2ccccc2[nH]1)N1CCN(c2ccc(F)cc2)CC1,-25%,18µM*,-20%,23µM*,?,8%
CCCN(CCC)CCCNC(=O)c1sc2nc3n(c(=O)c2c1C)CCC3,-50%,-11%,?,6%,.,-4%
O=C(NC(=S)Nc1ccc(N2CCCCC2)c(Cl)c1)c1ccc2c(c1)OCCO2,-26%,21µM*,-15%,16µM*,-7,8%
O=C(Nc1cccc(NC(=O)c2cc([N+](=O)[O-])ccc2Cl)n1)c1cc([N+](=O)[O-])ccc1Cl,-53%,9.2µM*,?,7.3µM*,-100*,.
CC12CN(S(=O)(=O)c3ccccc3)CC(C)(CN(S(=O)(=O)c3ccccc3)C1)C2,0%,?,-11%,2.3µM*,-2,-4%
CCc1ccc(NC(=O)c2cc(=O)c3ccc(C)c(C)c3o2)cc1,140%,3.3µM*,127%,4.1µM*,.,0%
SMILES,HepG2 tox,TDP1 cell noCPT,TGFb SMAD3 inh,TDP1 cell CPT,IL-1B inflam inh,TDP1 inh
CCOC(=O)C(=Cc1ccc(-n2ccnc2)cc1)C(=O)OCC,-82%,21µM*,?,23µM*,-93*,2%
O=C(CSc1ccc(Cl)cc1)NC(=O)NCc1ccco1,5%,?,12%,16µM*,-83*,2%
CSCC[C@@H]1NC(=O)C/C=C\[C@@H](C)COC(=O)[C@@H](CCSC)NC(=O)C/C=C\[C@@H](C)COC1=O,.,.,.,.,.,7%[21 µM]
CC1CCCCN1C(=O)CSc1nc2c(c(=O)n(C)c(=O)n2C)n1C (centres undefined),-7%,-18%,10%,-3%,15,8%
CC(C)n1c(=O)c2ccccc2n1Cc1cn(C2CCCC2)nn1,-17%,-8%,1%,-5%,38,.
Cc1ccc(C2=NN(C(=O)CSc3nnnn3C)C(c3ccco3)C2)cc1 (centres undefined),-22%,?,?,13µM*,?,2%
CCOc1ccc(CCNC(=O)c2cnc3sc(N4CCCCC4)nn3c2=O)cc1,2%,-25%,0%,?,.,5%
CC(C)(C)c1nc2c(C#N)c(-c3ccc(Cl)cc3)ccn2n1,-16%,20µM*,-15%,35µM*,-10,6%
CNC(=O)c1ccc(NC(=O)c2nsc3ccccc23)cc1,-59%,?,.,-10%,.,5%
COc1ccc(OC)c(CNC(=O)Cc2ccc(NC(=O)N3CCCCc4ccccc43)cc2)c1,-6%,9.2µM*,29%,12µM*,.,6%
COc1ccc(-c2nc3ccccc3s2)cc1NC(=O)c1cc2ccccc2o1,-13%,-18%,-3%,-11%,.,-1%
CCC(=O)Nc1ccc(S(=O)(=O)Nc2cccnc2)cc1,10%,-9%,-3%,-7%,17,2%
CS(=O)(=O)N1CCc2cc(C(=O)N3CCN(c4ccccc4)CC3)ccc21,-2%,?,-11%,?,i,2%
[O-]/[N+](=C\c1ccccc1)[C@@H]1CCCC[C@@H]1/[N+]([O-])=C/c1ccccc1,3%,-8%,-4%,0%,20,-2%
COc1cccc(CN(C(=O)c2cc3ccccc3oc2=O)C2CCS(=O)(=O)C2)c1 (centres undefined),-3%,18%,6%,1%,2,4%
Cc1cccc(C(=O)NCc2nnc(SCC(=O)NC3=NCCS3)n2C)c1,1%,16µM*,13%,?,-10,0%
